High-throughput results (PubChem BioAssay)
An excerpt weighted towards active compounds, which were near 3.2% of everything screened.
ALOX15 inhib – blocks human 15-lipoxygenase activity; P16050; purified 15hLO-1, xylenol orange hydroperoxide absorbance; Potency, µM (series often up to 57.1 µM), for inactives: at the highest dose activity change, negative = inhibition, most hits filed as inhibitors; 74,000 compounds, 1.4% hits; AID 887; further: on the % scale 0 is the no-effect control and ±100 the full control effect; nearly all actives have a fitted effect of over 55% in size
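40 nM 15hLO-1 + cpd, 15 min RT; start w/ 50 uM AA (final), 6 min RT; stop/detect w/ 200 uM XO + 300 uM Fe(II) in 50 mM H2SO4, 30 min; A573/A405. Buffer 25 mM Hepes pH 7.5, 0.01% Triton X-100. No-enzyme wells as negative control.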
15-hLO-2 inh – 15-hLO-2 (ALOX15B) enzyme inhibition. AID 881. Potency, µM (series often up to 57.1 µM), for the others: at the top dose activity change, negative = inhibition, most hits filed as inhibitors. 110,000 compounds, 0.56% hits. O15296. purified 15hLO-2, xylenol orange hydroperoxide absorbance; further: on the % scale 0 is the no-effect control and ±100 the full control effect; nearly all actives have a fitted effect of over 60% in size
Target sequence (O15296 whole entry, looked up): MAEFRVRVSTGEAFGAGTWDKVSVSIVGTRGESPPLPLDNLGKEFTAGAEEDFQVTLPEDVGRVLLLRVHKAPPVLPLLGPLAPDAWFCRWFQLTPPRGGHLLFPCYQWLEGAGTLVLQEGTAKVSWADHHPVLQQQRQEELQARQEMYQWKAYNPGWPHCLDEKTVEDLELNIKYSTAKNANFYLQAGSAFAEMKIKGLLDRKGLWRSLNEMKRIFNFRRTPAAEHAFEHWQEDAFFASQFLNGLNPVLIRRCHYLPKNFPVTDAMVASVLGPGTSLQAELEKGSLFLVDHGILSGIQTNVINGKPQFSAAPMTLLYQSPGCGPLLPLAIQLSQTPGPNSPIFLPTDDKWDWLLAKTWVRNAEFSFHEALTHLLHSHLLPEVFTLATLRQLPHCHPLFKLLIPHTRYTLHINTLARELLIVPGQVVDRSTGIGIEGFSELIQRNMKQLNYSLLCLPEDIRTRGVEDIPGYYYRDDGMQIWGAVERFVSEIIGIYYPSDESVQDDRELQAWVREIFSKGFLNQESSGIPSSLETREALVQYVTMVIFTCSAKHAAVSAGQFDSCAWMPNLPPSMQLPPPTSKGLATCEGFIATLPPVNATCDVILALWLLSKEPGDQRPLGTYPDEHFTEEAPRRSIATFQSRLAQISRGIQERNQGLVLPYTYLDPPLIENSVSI
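Read-out: hydroperoxide product oxidises ferrous iron, measured as xylenol orange complex via the 573-to-405 nm absorbance ratio after 30 min. Reaction: 50 nM enzyme, 15 min compound preincubation, 45 uM arachidonic acid, 90 min RT, Hepes pH 7.5 with Triton X-100.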
CRE Fsk mod – alters forskolin-stimulated CRE reporter signaling in CHO cells. CHO CRE-bla reporter (cAMP response element driving beta-lactamase), forskolin EC10, beta-lactamase ratio. 71,000 compounds, 2.5% hits. Potency, µM (highest dose often 38.2 µM), inactives show top-dose activity change, negative = inhibition, most hits filed as activators; active means well fitted activation curve with a large enough effect in the signal ratio, with a control signal flat, not every such curve was filed as active; inconclusive means small, poorly fitted or top-dose-only effect, or effect the other way, or a change in a side signal; the % refers to the signal ratio; further: % of control where 0% means no effect
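Cells were plated overnight at 37 °C, exposed to compound titrations plus EC10 NKH 477 for 3 h, then given CCF4 dye for 2 h at room temperature. Blue/green (460/530 nm) ratio was converted to %Activity and AC50 values calculated.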
ERK AVP inh – blocks ERK signaling stimulated by vasopressin; HEK293-V1b, vasopressin-stimulated pERK AlphaScreen; Potency, µM (series often up to 57.5 µM), for inactives: at the highest dose activity, negative = inhibition, most hits filed as inhibitors; 72,000 compounds, 0.99% hits; further: on the % scale 0 is the no-effect control and ±100 the full control effect; nearly all actives have a fitted effect of over 55% in size
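Phosphorylated ERK1/2 detected via AlphaScreen bead proximity in lysates of V1b-expressing HEK293 cells given 25 nM vasopressin for 5 min after 30 min compound exposure (37 °C). AC50 from Hill equation; basal DMSO 0%, vasopressin 100%.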
Starred values were filed as active, the others as inactive; ! = repeats disagree; [ ] = remark or other dose. Unless noted, the call rests on the fitted dose curve; in most records, active means well fitted inhibition curve with a large enough effect; inconclusive means small, poorly fitted or top-dose-only effect; inactive means no such curve, though single readings can be large or run the other way. Potency means the concentration at half of the fitted maximal effect.

Cc1nc(N=Nc2cc(S(=O)(=O)O)c3cc([N+](=O)[O-])cc(S(=O)(=O)O)c3c2)c(COP(=O)(O)O)c(C=O)c1O was read as ALOX15 inhib 10µM*!, 15-hLO-2 inh 1%, CRE Fsk mod -4% and ERK AVP inh inconclusive.
For CCCCOC(=O)C1=C(C)Nc2ncnn2C1c1cc(OC)c(OC)cc1OC (configuration not stated) the results were ALOX15 inhib 1%, 15-hLO-2 inh 3%, CRE Fsk mod 16µM* and ERK AVP inh -10%.
For COc1cccc(/C=N/Nc2nc(Nc3ccccc3)nc(-n3nc(C)cc3C)n2)c1O the results were 15-hLO-2 inh 5%.
Screening CCCCCn1c(N(C)Cc2ccccc2)nc2c1c(=O)[nH]c(=O)n2C returned ALOX15 inhib -11%, 15-hLO-2 inh -13% and CRE Fsk mod 10µM*.
For COc1cc2c(cc1OC)-c1cc(NC3CCCCCCC3)nc(=O)n1CC2 the results were ALOX15 inhib inconclusive, 15-hLO-2 inh 10%, CRE Fsk mod 0.4µM* and ERK AVP inh inconclusive.
For CCOc1ccc2c(c1)C(C)=CC(C)(C)N2 the results were ALOX15 inhib 25µM*, 15-hLO-2 inh 13µM*, CRE Fsk mod inconclusive and ERK AVP inh -16%.
`CCOC(=O)Cc1nnc(NC(=O)c2ccccc2OCC)s1` gave ALOX15 inhib 5%, CRE Fsk mod 13µM* and ERK AVP inh -22%.
For O=C1CCCN1CCCNc1ncnc2c1[nH]c1ccc(Cl)cc12 the results were ALOX15 inhib -5%, 15-hLO-2 inh 8%, CRE Fsk mod 1µM* and ERK AVP inh inconclusive.
For Cc1cc(NC(=O)CSc2nc(-c3ccco3)cc(C(F)(F)F)n2)no1 the results were ALOX15 inhib 3%, CRE Fsk mod 4µM* and ERK AVP inh 6%.
`Cc1ccccc1C(=O)OCn1nnc2ccccc2c1=O` gave ALOX15 inhib -15% and CRE Fsk mod 13µM*.
`COc1ccccc1-c1nc(S(=O)(=O)c2ccc(Cl)cc2)c(N(C)C)o1` gave ALOX15 inhib -11%, 15-hLO-2 inh -2%, CRE Fsk mod 6% and ERK AVP inh -2%.
For COC(=O)c1ccc(C(NC(=O)c2ccco2)[C@]2(C)C[C@H]2C2CCCCC2)cc1 (some centres not stated) the results were 15-hLO-2 inh 10%, CRE Fsk mod inconclusive and ERK AVP inh 26%.
For O=C(O)/C=C\C(=O)Nc1cccc2c1-c1ccccc1C2=O the results were ALOX15 inhib -6%[11.4 µM], 15-hLO-2 inh -28%[11.4 µM], CRE Fsk mod 4%[7.6 µM] and ERK AVP inh -25%[11.5 µM].
For O=C(CSc1n[nH]c(-c2ccccc2)n1)c1ccccc1 the results were ALOX15 inhib 3%, 15-hLO-2 inh -2% and CRE Fsk mod -6%.
For Cn1c(CNc2nc3ccccc3n2C)nc2ccccc21 the results were ALOX15 inhib 15%, 15-hLO-2 inh 24%, CRE Fsk mod 8% and ERK AVP inh 10%.
Cc1noc(C)c1CSc1nc2ccccc2c(=O)n1-c1ccccc1 was read as ALOX15 inhib -26%, 15-hLO-2 inh -5%, CRE Fsk mod 10µM* and ERK AVP inh inconclusive.
For c1ccc2nc3c(nc2c1)c1ccccc1n3CCN1CCOCC1 the results were ALOX15 inhib -28%, 15-hLO-2 inh -2%, CRE Fsk mod 13µM* and ERK AVP inh -29%.
For CN(C)CCn1c(CO)nc2c1c(=O)n(C)c(=O)n2C the results were ALOX15 inhib 3%[11.4 µM], 15-hLO-2 inh -3%[11.4 µM], CRE Fsk mod 4%[7.6 µM] and ERK AVP inh -25%[11.5 µM].
Screening CCN1CCN(c2ncnc3c2nnn3Cc2ccccc2)CC1 returned ALOX15 inhib 15%, 15-hLO-2 inh 7%, CRE Fsk mod -3% and ERK AVP inh -21%.
Screening CCc1nnc(NC(=O)CSc2nnc(-c3ccc(O)cc3)n2-c2ccccc2)s1 returned ALOX15 inhib 2%, CRE Fsk mod 5% and ERK AVP inh -20%.
COc1ccc(O)c(-c2c(-c3ccc(Cl)cc3)n[nH]c2C)c1 was read as ALOX15 inhib 25µM*, 15-hLO-2 inh -15%, CRE Fsk mod -7% and ERK AVP inh inconclusive.
COC(=O)c1ccc(CSc2ncnc3c2oc2ccccc23)o1 was read as ALOX15 inhib 6%, 15-hLO-2 inh -11%, CRE Fsk mod 2.5µM* and ERK AVP inh 12%.
Screening C#CCOCCCC(=O)O returned ALOX15 inhib 28%[11.4 µM], 15-hLO-2 inh 11%[11.4 µM], CRE Fsk mod -7%[7.6 µM] and ERK AVP inh 3%[11.5 µM].
For CN(C)c1ccc(C(=C2C=CC(=[N+](C)C)C=C2)c2ccc(N(C)C)cc2)cc1 the results were ALOX15 inhib -3%, 15-hLO-2 inh inconclusive, CRE Fsk mod inconclusive and ERK AVP inh 10µM*.
CC1(C)C(=O)C2C[C@]3(O)C4=CC(=O)OC(c5ccoc5)[C@]4(C)CCC3[C@](C)(C2=O)C1CC(=O)O (some centres not stated) was read as ALOX15 inhib 6%, 15-hLO-2 inh 9% and ERK AVP inh -15%.
`O=[N+]([O-])c1ccc(Cl)c(CNc2ncnc3c2ncn3[C@@H]2CCCCO2)c1` gave ALOX15 inhib 6%[11.4 µM], 15-hLO-2 inh -7%[11.4 µM], CRE Fsk mod -8%[7.6 µM] and ERK AVP inh 6%[11.5 µM].
For O=[N+]([O-])c1cccc2c(Br)[nH]nc12 the results were ALOX15 inhib 13µM*, 15-hLO-2 inh -1%, CRE Fsk mod inconclusive and ERK AVP inh inconclusive.
Cc1ccnc(Nc2nc(-c3c(C)nc4sccn34)cs2)c1 was read as ALOX15 inhib -20%, 15-hLO-2 inh 43%, CRE Fsk mod inconclusive and ERK AVP inh 25µM*.
OC[C@H]1O[C@@H](n2cnc3c(NCc4ccccc4)ncnc32)[C@H](O)[C@@H]1O was read as ALOX15 inhib 4%[25.6 µM], 15-hLO-2 inh -3% and ERK AVP inh 1%.
For CN(C)Cc1ccccc1-c1cc(NC2CC2)ncn1 the results were ALOX15 inhib -6%, 15-hLO-2 inh 10%, CRE Fsk mod 0% and ERK AVP inh -7%.
`Cc1cc2c(nc1C)CCCCN2C[C@H](C)O/N=C1/[C@H]2O[C@@H]2[C@@H](O)[C@H]2[C@H]1CCn1c(=O)n(-c3ccccc3)c(=O)n12` gave ALOX15 inhib 3%[11.4 µM] and ERK AVP inh 1%[11.5 µM].
`Brc1ccc2c(c1)c1nc3ccccc3nc1n2CCN1CCOCC1` gave ALOX15 inhib 32µM*, CRE Fsk mod 13µM* and ERK AVP inh 32µM*.
For COc1c(C)cccc1C(=O)Nc1cc(-c2nn3c(C)nnc3s2)ccc1C the results were ALOX15 inhib 11% and CRE Fsk mod 2.5µM*.
Screening Cc1ccc(-c2nn3c(-c4ccco4)nnc3c3ccccc23)cc1S(=O)(=O)N1CCOCC1 returned ALOX15 inhib 7%, 15-hLO-2 inh -3%, CRE Fsk mod inconclusive and ERK AVP inh inconclusive.
